# Measurements published in PubChem BioAssay.
# Activity calls are given as the source filed them. Rule as the data show it, unless noted: active = inhibition above about 80%; inactive = the rest.
# Columns and labels:
# [1] = growth inhibition, single agent or in combination, cell-based, chromothripsis tumors, cisplatin or BGB combos (AID 1671449); details: LFS_MB_P medulloblastoma cells;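 also: cells exposed for 96 hours; 0% = vehicle DMSO and 100% = killing by high DMSO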
# [2] = growth inhibition, single agent and combos, cell-based, chromothripsis tumors, cisplatin or BGB combos (AID 1671450); details: HDN33 neuroblastoma cells, stronger effect = higher value;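 also: cells exposed to compound for four days; 0% = vehicle DMSO and 100% = cell killing by high DMSO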
# [3] = growth inhibition, single agents and combos, ICB984, cell-based, cisplatin or BGB combos, synergistic combos for chromothripsis tumors (AID 1671451; call rule not given here;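 also: cells exposed for 96 hours before readout; 0% = vehicle DMSO and 100% = killing by high DMSO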); details: ICB984 medulloblastoma cells, drug combinations, stronger effect = higher value
# [4] = growth inhibition, single agents and combos, LFS_MB_1R, cell-based, cisplatin or BGB combos, synergistic combos for chromothripsis tumors (AID 1671452); details: LFS_MB_1R medulloblastoma cells, stronger effect = higher value;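 also: cells exposed for 96 hours before readout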
# [5] = growth inhibition, single agents and combos, HTB85, cell-based, BGB or cisplatin IC20 combos, synergistic combos for chromothripsis tumors (AID 1671453); details: HTB85 osteosarcoma cells, drug combinations, stronger effect = higher value;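 also: cells exposed for 96 hours before readout; 0% = vehicle DMSO and 100% = high DMSO killing control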
# [6] = growth inhibition, single agents and combos, CRL2098, cell-based, BGB or cisplatin IC20 combos, synergistic combos for chromothripsis tumors (AID 1671454); details: CRL2098 osteosarcoma cells, drug combinations, stronger effect = higher value;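 also: cells exposed for 96 h before readout; 0% = vehicle DMSO and 100% = killing by high DMSO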
# [7] = growth inhibition, single agents and combos, HD-MB03, cell-based, BGB or cisplatin IC20 combos, synergistic combos for chromothripsis tumors (AID 1671455; in the data active = inhibition above about 83%;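 also: 0% = vehicle DMSO and 100% = high DMSO as cytotoxic control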); details: HD-MB03 medulloblastoma cells, stronger effect = higher value
# [8] = growth inhibition, single agents and combos, UWB1.289, cell-based, BGB or cisplatin combos, synergistic combos for chromothripsis tumors (AID 1671456); details: UWB1.289 ovarian carcinoma cells, stronger effect = higher value;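 also: cells exposed to compound for four days; 0% = vehicle DMSO and 100% = killing by high DMSO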
# [9] = growth inhibition, single agents and combos, LFS_MB_2R, cell-based, cisplatin combos, synergistic combos for chromothripsis tumors (AID 1671457); details: LFS_MB_2R medulloblastoma cells, stronger effect = higher value;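 also: cells exposed to compound for four days before readout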
# [10] = growth inhibition, MDA-MB-436, cell-based, BGB or cisplatin combos, synergistic combos for chromothripsis tumors (AID 1671458; call rule not given here;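 also: cells exposed for 96 hours; 0% = vehicle DMSO and 100% = killing by high DMSO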); details: MDA-MB-436 breast carcinoma growth inhibition, drug combinations, stronger effect = higher value
# [11] = UWB1.289_BRCA1 ovarian cancer growth, cell-based, BGB or cisplatin combinations (AID 1671459); details: UWB1.289 BRCA1 ovarian carcinoma, drug combinations, stronger effect = higher value
# [12] = drug combination toxicity in non-malignant astrocytes – cell-based, BGB or cisplatin IC20 combos, cytotoxicity control for chromothriptic childhood tumor combination screen (AID 1671460); details: Human astrocytes, viability inhibition, drug combinations, at 0.5 µM, stronger effect = higher value;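 also: cells exposed to compounds for 96 hours before viability readout; 0% = vehicle and 100% = killing control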
# [13] = BT084 cell growth, single and combined drugs, ICGC_MB145, cisplatin and BGB IC40 combos (AID 1671461); details: BT084 medulloblastoma cells, drug combinations, stronger effect = higher value;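 also: cells exposed to drugs for 96 hours; 0% = vehicle DMSO and 100% = high DMSO full killing control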
# [14] = RCMB18 cell growth, single agent and combined, cisplatin and BGB IC40 combos (AID 1671462); details: RCMB18 medulloblastoma cells, stronger effect = higher value;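 also: cells exposed to compound for four days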
# [15] = CRL1545 cell growth, single agent and combined, cisplatin and BGB IC20 combos (AID 1671464); details: CRL1545 osteosarcoma cells, stronger effect = higher value;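 also: cells exposed to compound for 96 hours before readout; 0% = vehicle DMSO and 100% = high DMSO killing control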
# [16] = at 0.5 µM, stronger effect = higher value
# [17] = measured here: combination with BGB IC20, at 0.005 µM
# [18] = measured here: combination with BGB IC40, at 0.005 µM
# [19] = measured here: combination with BGB IC40, at 0.05 µM
# [20] = measured here: combination with cisplatin, at 0.5 µM, stronger effect = higher value
# [21] = measured here: combination with cisplatin, at 5 µM, stronger effect = higher value
# [22] = measured here: with BGB IC20 combination, at 0.5 µM
# [23] = measured here: with cisplatin IC20 combination, at 0.5 µM
# [24] = measured here: 5 uM single agent, at 5 µM
# [25] = measured here: combination with cisplatin, at 0.5 µM
# [26] = measured here: combination with cisplatin, at 5 µM
# [27] = measured here: with BGB IC20, at 0.5 µM
# [28] = measured here: with BGB IC20, at 5 µM
# [29] = measured here: with cisplatin IC20, at 0.5 µM
# [30] = measured here: with cisplatin IC20, at 5 µM
# [31] = measured here: combination with BGB at IC20, at 0.5 µM
# [32] = measured here: combination with cisplatin at IC20, at 0.5 µM
# [33] = measured here: combo with BGB at IC20, at 0.5 µM
# [34] = measured here: combo with cisplatin at IC20, at 0.5 µM
# [35] = measured here: inhibition with BGB combination, at 0.05 µM
# [36] = measured here: inhibition with cisplatin combination, at 0.05 µM
# [37] = measured here: BGB combination, at 0.5 µM
# [38] = measured here: BGB combination, at 5 µM
# [39] = measured here: cisplatin combination, at 0.5 µM
# [40] = measured here: cisplatin combination, at 5 µM
# [41] = BGB combination, concentration series, at 5 µM
# [42] = cisplatin combination, concentration series, at 5 µM
# [43] = measured here: combo with BGB IC20
# [44] = measured here: combo with cisplatin IC20
# [45] = cisplatin combination, at 0.5 µM
# [46] = measured here: BGB IC40 combination 0.05 uM, at 0.05 µM
smiles,measurement,setting,value
Cc1cc(C)cc(C(=O)NOCCCCCC(=O)NO)c1,inhibition,[1]; [16],-18.6% (inactive)
same,inhibition,[1]; [17],-25.1%
same,inhibition,[1]; [18],-71.8%
same,inhibition,[1]; [19],-38.3%
same,inhibition,[1]; [20],23.3%
same,inhibition,[1]; [21],101%
same,inhibition,"[2]; BGB combo, at 5 µM",98%
same,inhibition,[2]; at 0.5 µM,16.4% (inactive)
same,inhibition,"[2]; cisplatin combo, at 5 µM",99.6%
same,inhibition,[2]; [22],11.9%
same,inhibition,[2]; [23],14.2%
same,inhibition,"[2]; single agent, at 5 µM",99.6%
same,inhibition,"[3]; BGB IC20 combo, at 0.005 µM",3.29%
same,inhibition,"[3]; BGB IC40 combo, at 0.005 µM",-11.3%
same,inhibition,"[3]; BGB IC40 combo, at 0.05 µM",93.2%
same,inhibition,[3]; at 0.5 µM,-24.3% (inactive)
same,inhibition,"[3]; cisplatin combo, at 0.05 µM",93.4%
same,inhibition,"[3]; cisplatin combo, at 0.5 µM",-27.8%
same,inhibition,"[3]; cisplatin combo, at 5 µM",-32.7%
same,inhibition,[3]; [24],-20.9%
same,inhibition,[4]; at 0.5 µM,21.5% (inactive)
same,inhibition,[4]; [19],-19%
same,inhibition,[4]; [25],16.6%
same,inhibition,[4]; [26],97%
same,inhibition,[5]; at 0.5 µM,15.3% (inactive)
same,inhibition,[5]; [27],4.55%
same,inhibition,[5]; [28],96.8%
same,inhibition,[5]; [29],32.1%
same,inhibition,[5]; [30],99.4%
same,inhibition,"[5]; single agent, at 5 µM",98.4%
same,inhibition,[6]; at 0.5 µM,-44.3% (inactive)
same,inhibition,[6]; [31],-68.4%
same,inhibition,[6]; [32],-43.7%
same,inhibition,[7]; at 0.5 µM,53.4% (inactive)
same,inhibition,[7]; [33],36.6%
same,inhibition,[7]; [34],95.8%
same,inhibition,[8]; at 0.5 µM,35% (inactive)
same,inhibition,[8]; [35],-9.28%
same,inhibition,[8]; [36],-8.14%
same,inhibition,[9]; at 0.5 µM,8.45% (inactive)
same,inhibition,[9]; [25],32.9%
same,inhibition,[9]; [26],102%
same,inhibition,[10]; at 0.5 µM,7.8% (inactive)
same,inhibition,[10]; [37],-12.2%
same,inhibition,[10]; [38],42.5%
same,inhibition,[10]; [39],-3.09%
same,inhibition,[10]; [40],53.9%
same,inhibition,[11]; [41],92.6%
same,inhibition,[11]; at 0.5 µM,33.7% (inactive)
same,inhibition,[11]; [42],110%
same,inhibition,[12],38% (inactive)
same,inhibition,[12]; [43],37.9%
same,inhibition,[12]; [44],25.6%
same,inhibition,[13]; at 0.5 µM,35.6% (inactive)
same,inhibition,[13]; [45],32.4%
same,inhibition,"[13]; cisplatin combination, at 5 µM",98.6%
same,inhibition,[13]; [46],-14.5%
same,inhibition,"[13]; single agent, at 5 µM",105%
same,inhibition,[14]; at 0.5 µM,21.6% (inactive)
same,inhibition,"[14]; cisplatin combo, at 5 µM",92.9%
same,inhibition,"[14]; measured here: BGB IC40 combination, at 0.05 µM",-1.76%
same,inhibition,[14]; [25],22.3%
same,inhibition,"[14]; single agent, at 5 µM",89.9%
same,inhibition,[15]; at 0.5 µM,75.7% (inactive)
same,inhibition,[15]; [22],64.9%
same,inhibition,[15]; [23],80.7%
same,inhibition,"[15]; single agent, at 0.05 µM",5.92%
same,inhibition,"[15]; single agent, at 5 µM",72.3%
CON=C1CN(c2nc3c(cc2F)c(=O)c(C(=O)O)cn3C2CC2)CC1CN (stereo not drawn),inhibition,[1]; [16],-25.3% (inactive)
same,inhibition,[1]; [17],-14.3%
same,inhibition,[1]; [18],-29%
same,inhibition,[1]; [19],-34.5%
same,inhibition,[1]; [20],-40.3%
same,inhibition,[1]; [21],-32.3%
same,inhibition,"[2]; BGB combo, at 5 µM",-16.7%
same,inhibition,[2]; at 0.5 µM,7.67% (inactive)
same,inhibition,"[2]; cisplatin combo, at 5 µM",-7.53%
same,inhibition,[2]; [22],8.62%
same,inhibition,[2]; [23],24.5%
same,inhibition,"[2]; single agent, at 5 µM",-10.6%
same,inhibition,"[3]; BGB IC20 combo, at 0.005 µM",-9.19%
same,inhibition,"[3]; BGB IC40 combo, at 0.005 µM",-11.5%
same,inhibition,"[3]; BGB IC40 combo, at 0.05 µM",-24.2%
same,inhibition,[3]; at 0.5 µM,-23.7% (inactive)
same,inhibition,"[3]; cisplatin combo, at 0.05 µM",-30.6%
same,inhibition,"[3]; cisplatin combo, at 0.5 µM",-28.8%
same,inhibition,"[3]; cisplatin combo, at 5 µM",-12.6%
same,inhibition,[3]; [24],-12.7%
same,inhibition,[4]; at 0.5 µM,-19.1% (inactive)
same,inhibition,[4]; [19],-15.4%
same,inhibition,[4]; [25],-33.2%
same,inhibition,[4]; [26],-30.4%
same,inhibition,[5]; at 0.5 µM,5.68% (inactive)
same,inhibition,[5]; [27],30.9%
same,inhibition,[5]; [28],13.1%
same,inhibition,[5]; [29],-15.5%
same,inhibition,[5]; [30],2.1%
same,inhibition,"[5]; single agent, at 5 µM",3.62%
same,inhibition,[6]; at 0.5 µM,-6.34% (inactive)
same,inhibition,[6]; [31],-22.3%
same,inhibition,[6]; [32],10.2%
same,inhibition,[7]; at 0.5 µM,-12.3% (inactive)
same,inhibition,[7]; [33],-16.7%
same,inhibition,[7]; [34],-12.2%
same,inhibition,[8]; at 0.5 µM,-4.81% (inactive)
same,inhibition,[8]; [35],-8.23%
same,inhibition,[8]; [36],-6.42%
same,inhibition,[9]; at 0.5 µM,-15.8% (inactive)
same,inhibition,[9]; [25],-15.1%
same,inhibition,[9]; [26],-25.5%
same,inhibition,[10]; at 0.5 µM,-11.3% (inactive)
same,inhibition,[10]; [37],-3.57%
same,inhibition,[10]; [38],-21.3%
same,inhibition,[10]; [39],-27.7%
same,inhibition,[10]; [40],-9.24%
same,inhibition,[11]; [41],-28.4%
same,inhibition,[11]; at 0.5 µM,-4.07% (inactive)
same,inhibition,[11]; [42],-3.27%
same,inhibition,[12],0.97% (inactive)
same,inhibition,[12]; [43],7.71%
same,inhibition,[12]; [44],2.88%
same,inhibition,[13]; at 0.5 µM,-10.5% (inactive)
same,inhibition,[13]; [45],-2.65%
same,inhibition,"[13]; cisplatin combination, at 5 µM",-140%
same,inhibition,[13]; [46],-26.9%
same,inhibition,"[13]; single agent, at 5 µM",-46.4%
same,inhibition,[14]; at 0.5 µM,-9.98% (inactive)
same,inhibition,"[14]; cisplatin combo, at 5 µM",24.4%
